In PubChem BioAssay (NCI):
This is part of a sample that, as a whole, favours compounds with a hit. Of some 79,000 tested, about 15% had one in any assay. Rule as the data show it: active = growth inhibition above about 70%; inactive = the rest.

Key:
[1] = NCI Yeast Anticancer Drug Screen. Data for the rad50 strain (AID 155);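 also: 0% = growth of vehicle-only cultures of the same strain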; conditions: S. cerevisiae rad50 strain growth inhibition; at 50.0 µM; active compounds read high
Procedure, shortened: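 Relative growth inhibition (compound vs vehicle) was measured in yeast with a defined repair-gene alteration.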

[2] = NCI Yeast Anticancer Drug Screen. Data for the mec2-1 strain (AID 157); conditions: S. cerevisiae mec2-1 strain, at 50.0 µM, active compounds read high
Procedure, shortened: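 Test agents were screened against the mec2-1 yeast strain, with defined DNA repair or cell cycle alteration. Growth was scored as inhibition against vehicle-only controls.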

[3] = NCI Yeast Anticancer Drug Screen. Data for the sgs1 mgt1 strain (AID 161);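 also: 0% = growth of cultures given vehicle only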; conditions: S. cerevisiae sgs1 mgt1 strain, at 50.0 µM, active compounds read high
Procedure, shortened: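 Test agents were incubated with a DNA-repair-mutant yeast strain. Growth was then read and compared against vehicle-treated controls.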

[4] = NCI Yeast Anticancer Drug Screen. Data for the cln2 rad14 strain (AID 165);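 also: 0% = growth equal to vehicle treated cultures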; conditions: S. cerevisiae cln2 rad14 strain, at 50.0 µM, active compounds read high
Procedure, shortened: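 Growth of compound-exposed yeast (cln2 rad14 genotype) measured and expressed as inhibition relative to vehicle.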

[5] = NCI Yeast Anticancer Drug Screen. Data for the bub3 strain (AID 167); conditions: S. cerevisiae bub3 mutant strain, at 50.0 µM, active compounds read high
Procedure, shortened: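 Screening used yeast with an engineered genetic alteration affecting cell cycle control. Compound-exposed cultures were compared with vehicle cultures, and reduced growth was taken as inhibition.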

Measured: growth inhibition

Fc1ccc(F)c(C2SCc3nc4ccccc4n32)c1 (stereo not given)
inactive: [1] 19.4% | [2] 19.1% | [3] 33.1% | [4] 25.1% | [5] 16.6%

Cc1cc(=NO)cc(C)n1O
inactive: [1] 43.5% | [2] 21% | [3] 54.9% | [4] -3.3% | [5] 3.55%

CCOC(=O)[n+]1c(C)ccc2ccccc21
inactive: [1] -20% | [2] -10.9% | [3] -9.55% | [4] -23.8% | [5] 11%

c1ccc([P+](CC[P+](c2ccccc2)(c2ccccc2)c2ccccc2)(c2ccccc2)c2ccccc2)cc1
inactive: [1] -11.7% | [2] -15.6% | [3] -1.45% | [4] -31.8% | [5] -12.4%

COC1=NO[C@@H]2C=CO[C@H]12
inactive: [1] -8.2% | [2] -13.2% | [3] -5.05% | [4] -18.4% | [5] 8.35%

Cc1ccc2c(C)cc(=O)n(C)c2c1
inactive: [1] 4.7% | [2] 11.2% | [3] 9.6% | [4] 4.9% | [5] -0.25%

Cc1cc(O)c(C(C)C)cc1N=O
inactive: [1] 22.2% | [2] -7.25% | [3] 18.5% | [4] 16.6% | [5] -15.6%

CCN1C(=O)C(=O)C(CC)(CC)C1=O
inactive: [1] -8.4% | [2] -1.75% | [3] -7% | [4] -8.25% | [5] 0.85%

CN(C)CCC(O)c1ccccc1 (stereo not given)
inactive: [1] 7.2% | [2] -1.25% | [3] 2.2% | [4] -20.5% | [5] -6.2%

COc1ccc2nc3cccc([N+](=O)[O-])c3c(NCCC(=O)O)c2c1
inactive: [1] 56.1% | [2] -18.9% | [3] 49.9% | [4] 26.8% | [5] -5.25%

C=C(CCCCCCCCC)CC(=O)SCCNC(=O)CCNC(=O)C(O)C(C)(C)COP(=O)(O)OP(=O)(O)OCC1OC(n2cnc3c(N)ncnc32)C(O)C1OP(=O)(O)O (stereo not given)
inactive: [1] -7.95% | [2] -14.8% | [3] 0.55% | [4] -17% | [5] -19.6%

N#CC(C#N)=CC(C#N)C#N
inactive: [1] -10% | [2] -4.3% | [3] -12.2% | [4] -65.1% | [5] 5.1%

Cc1cc(C)c(OCC(O)CO)c(C)c1 (stereo not given)
inactive: [1] 2.45% | [2] -26.1% | [3] 14.7% | [4] -10.1% | [5] 5.9%

O=c1cc(NCc2cccc3ccccc23)[nH]c(=O)[nH]1
inactive: [1] 4.45% | [2] 24.1% | [3] -5.25% | [4] -10.1% | [5] -0.75%

OCCN(Cc1ccccn1)Cc1ccccn1
inactive: [1] 14% | [2] -3.7% | [3] 36.2% | [4] 11.2% | [5] 8.4%

CC(C)(C)OC(=O)NCCc1ccc(N)cc1
inactive: [1] -18.1% | [2] -5.55% | [3] 22.9% | [4] -0.7% | [5] 8.05%

Cc1ccc2c(c1)[nH]c(=S)n2C=C1C(=O)CC(C)(C)CC1=O
inactive: [1] -40% | [2] -63.3% | [3] -33.8% | [4] 9.05% | [5] -21.6%

N#CCC(=O)N1CCc2ccccc2C1
inactive: [1] -30.9% | [2] 0.45% | [3] 1.85% | [4] -79.7% | [5] 9.6%

Nc1ccc(-c2nc3ccc(N)cc3[nH]2)cc1
inactive: [1] -17.1% | [2] -17.9% | [3] -18.1% | [4] 6.45% | [5] -4%

CC(=O)Oc1c2oc3cc(O)c(O)cc3c2c(OC(C)=O)c2oc3cc(O)c(O)cc3c12
inactive: [1] -0.4% | [2] 0.05% | [3] -1.15% | [4] -5.45% | [5] -0.8%

Nc1nc(-c2ccc(F)cc2)cc(-c2cc(-c3ccc(F)cc3)nc(N)n2)n1
inactive: [1] -17.1% | [2] -2.75% | [3] -20.9% | [4] -2% | [5] -7.15%

O=c1c(Br)c(-c2ccccc2Br)[nH]c2ccccc12
inactive: [1] -1.25% | [2] 13.7% | [3] 11.3% | [4] 0.4% | [5] -3.45%

CSc1nc(N(C)C)c2[nH]c(C)nc2n1
inactive: [1] 7.2% | [2] 9.5% | [3] -6.55% | [4] 36.6% | [5] 10.6%

CCOC(=O)c1cccc(C(=O)OCC)n1
inactive: [1] 4.75% | [2] -2.35% | [3] 11.8% | [4] -1.65% | [5] 18.7%

Cc1c2ccccc2nc(CSc2n[nH]c(=S)s2)[n+]1[O-]
inactive: [1] -8.55% | [2] 18.6% | [3] 8% | [4] -44.5% | [5] 8.5%
